# Assay results taken from PubChem BioAssay.
# The source made the active and inactive calls. Unless noted, no stated cut-off is given here; in the data, active means inhibition above about 80%; inactive means the rest.
# Legend:
# [1] = LFS_MB_P medulloblastoma growth inhibition, cell-based, chromothripsis tumors, cisplatin or BGB combos (AID 1671449); conditions: LFS_MB_P medulloblastoma cells;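 further: cells exposed for 96 hours; 0% = vehicle DMSO and 100% = killing by high DMSO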
# [2] = HDN33 neuroblastoma growth inhibition, cell-based, chromothripsis tumors, cisplatin or BGB combos (AID 1671450); conditions: HDN33 neuroblastoma cells, stronger effect = higher value;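 further: cells exposed to compound for four days; 0% = vehicle DMSO and 100% = cell killing by high DMSO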
# [3] = ICB984 medulloblastoma cell growth inhibition, synergistic combos for chromothripsis tumors, cisplatin or BGB combos (AID 1671451; call rule not given here;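 further: cells exposed for 96 hours before readout; 0% = vehicle DMSO and 100% = killing by high DMSO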); conditions: ICB984 medulloblastoma cells, drug combinations, stronger effect = higher value
# [4] = LFS_MB_1R medulloblastoma cell growth inhibition, synergistic combos for chromothripsis tumors, cisplatin or BGB combos (AID 1671452); conditions: LFS_MB_1R medulloblastoma cells, stronger effect = higher value;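 further: cells exposed for 96 hours before readout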
# [5] = HTB85 osteosarcoma cell growth inhibition, synergistic combos for chromothripsis tumors, BGB or cisplatin IC20 combos (AID 1671453); conditions: HTB85 osteosarcoma cells, drug combinations, stronger effect = higher value;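 further: cells exposed for 96 hours before readout; 0% = vehicle DMSO and 100% = high DMSO killing control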
# [6] = CRL2098 osteosarcoma cell growth inhibition, synergistic combos for chromothripsis tumors, BGB or cisplatin IC20 combos (AID 1671454); conditions: CRL2098 osteosarcoma cells, drug combinations, stronger effect = higher value;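 further: cells exposed for 96 h before readout; 0% = vehicle DMSO and 100% = killing by high DMSO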
# [7] = HD-MB03 medulloblastoma cell growth inhibition, synergistic combos for chromothripsis tumors, BGB or cisplatin IC20 combos (AID 1671455; in the data active means inhibition above about 83%;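 further: 0% = vehicle DMSO and 100% = high DMSO as cytotoxic control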); conditions: HD-MB03 medulloblastoma cells, stronger effect = higher value
# [8] = UWB1.289 ovarian carcinoma cell growth inhibition, synergistic combos for chromothripsis tumors, BGB or cisplatin combos (AID 1671456); conditions: UWB1.289 ovarian carcinoma cells, stronger effect = higher value;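 further: cells exposed to compound for four days; 0% = vehicle DMSO and 100% = killing by high DMSO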
# [9] = LFS_MB_2R medulloblastoma cell growth inhibition, synergistic combos for chromothripsis tumors, cisplatin combos (AID 1671457); conditions: LFS_MB_2R medulloblastoma cells, stronger effect = higher value;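 further: cells exposed to compound for four days before readout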
# [10] = MDA-MB-436 breast carcinoma cell growth inhibition, synergistic combos for chromothripsis tumors, BGB or cisplatin combos (AID 1671458; call rule not given here;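 further: cells exposed for 96 hours; 0% = vehicle DMSO and 100% = killing by high DMSO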); conditions: MDA-MB-436 breast carcinoma growth inhibition, drug combinations, stronger effect = higher value
# [11] = UWB1.289_BRCA1 ovarian cancer growth, cell-based, BGB or cisplatin combinations (AID 1671459); conditions: UWB1.289 BRCA1 ovarian carcinoma, drug combinations, stronger effect = higher value
# [12] = human astrocyte viability loss, single and combined drugs, cytotoxicity control for chromothriptic childhood tumor combination screen, cell-based, BGB or cisplatin IC20 combos (AID 1671460); conditions: Human astrocytes, drug combinations, stronger effect = higher value;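 further: cells exposed to compounds for 96 hours before viability readout; 0% = vehicle and 100% = killing control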
# [13] = growth inhibition of BT084 medulloblastoma cells, cell-based, ICGC_MB145, cisplatin and BGB IC40 combos (AID 1671461); conditions: drug combinations, stronger effect = higher value;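 further: cells exposed to drugs for 96 hours; 0% = vehicle DMSO and 100% = high DMSO full killing control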
# [14] = growth inhibition of RCMB18 medulloblastoma cells, cell-based, cisplatin and BGB IC40 combos (AID 1671462); conditions: stronger effect = higher value;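 further: cells exposed to compound for four days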
# [15] = growth inhibition of CRL1545 osteosarcoma cells, cell-based, cisplatin and BGB IC20 combos (AID 1671464); conditions: stronger effect = higher value;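 further: cells exposed to compound for 96 hours before readout; 0% = vehicle DMSO and 100% = high DMSO killing control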
# [16] = measured here: combination with BGB IC40, at 0.05 µM
# [17] = measured here: with BGB IC20 combination, at 0.5 µM
# [18] = measured here: with cisplatin IC20 combination, at 0.5 µM
# [19] = measured here: combination with cisplatin, at 0.5 µM
# [20] = measured here: combination with cisplatin, at 5 µM
compound,measurement,setting,value
Nc1ccccc1NC(=O)c1cnccn1,inhibition,"[1]; at 0.5 µM, stronger effect = higher value",-12.4% (inactive)
same,inhibition,"[1]; measured here: combination with BGB IC20, at 0.005 µM",-41.6%
same,inhibition,"[1]; measured here: combination with BGB IC40, at 0.005 µM",85.5%
same,inhibition,[1]; [16],-7.35%
same,inhibition,"[1]; measured here: combination with cisplatin, at 0.5 µM, stronger effect = higher value",-18.9%
same,inhibition,"[1]; measured here: combination with cisplatin, at 5 µM, stronger effect = higher value",-28.5%
same,inhibition,"[2]; BGB combo, at 5 µM",-12.4%
same,inhibition,[2]; at 0.5 µM,-14.6% (inactive)
same,inhibition,"[2]; cisplatin combo, at 5 µM",6.5%
same,inhibition,[2]; [17],-34.1%
same,inhibition,[2]; [18],5.82%
same,inhibition,"[2]; single agent, at 5 µM",1.32%
same,inhibition,"[3]; BGB IC20 combo, at 0.005 µM",-16.9%
same,inhibition,"[3]; BGB IC40 combo, at 0.005 µM",-7.68%
same,inhibition,"[3]; BGB IC40 combo, at 0.05 µM",-8.97%
same,inhibition,[3]; at 0.5 µM,-30.1% (inactive)
same,inhibition,"[3]; cisplatin combo, at 0.05 µM",-14.5%
same,inhibition,"[3]; cisplatin combo, at 0.5 µM",-45.8%
same,inhibition,"[3]; cisplatin combo, at 5 µM",-16.9%
same,inhibition,"[3]; measured here: 5 uM single agent, at 5 µM",-10%
same,inhibition,[4]; at 0.5 µM,-27.6% (inactive)
same,inhibition,[4]; [16],-29.7%
same,inhibition,[4]; [19],-55.5%
same,inhibition,[4]; [20],-22%
same,inhibition,[5]; at 0.5 µM,-12.2% (inactive)
same,inhibition,"[5]; measured here: with BGB IC20, at 0.5 µM",-6.35%
same,inhibition,"[5]; measured here: with BGB IC20, at 5 µM",4.3%
same,inhibition,"[5]; measured here: with cisplatin IC20, at 0.5 µM",-15.5%
same,inhibition,"[5]; measured here: with cisplatin IC20, at 5 µM",27.4%
same,inhibition,"[5]; single agent, at 5 µM",-13.3%
same,inhibition,[6]; at 0.5 µM,-55.8% (inactive)
same,inhibition,"[6]; measured here: combination with BGB at IC20, at 0.5 µM",-72.3%
same,inhibition,"[6]; measured here: combination with cisplatin at IC20, at 0.5 µM",-47%
same,inhibition,[7]; at 0.5 µM,-6.67% (inactive)
same,inhibition,"[7]; measured here: combo with BGB at IC20, at 0.5 µM",-7.96%
same,inhibition,"[7]; measured here: combo with cisplatin at IC20, at 0.5 µM",-6.22%
same,inhibition,[8]; at 0.5 µM,12.9% (inactive)
same,inhibition,"[8]; measured here: inhibition with BGB combination, at 0.05 µM",-30.1%
same,inhibition,"[8]; measured here: inhibition with cisplatin combination, at 0.05 µM",-23.2%
same,inhibition,[9]; at 0.5 µM,-19.8% (inactive)
same,inhibition,[9]; [19],-6.3%
same,inhibition,[9]; [20],1.58%
same,inhibition,[10]; at 0.5 µM,-6.35% (inactive)
same,inhibition,"[10]; measured here: BGB combination, at 0.5 µM",-5.5%
same,inhibition,"[10]; measured here: BGB combination, at 5 µM",-1.92%
same,inhibition,"[10]; measured here: cisplatin combination, at 0.5 µM",-13.4%
same,inhibition,"[10]; measured here: cisplatin combination, at 5 µM",-2.01%
same,inhibition,"[11]; BGB combination, concentration series, at 5 µM",22.6%
same,inhibition,[11]; at 0.5 µM,-5.39% (inactive)
same,inhibition,"[11]; cisplatin combination, concentration series, at 5 µM",17%
same,inhibition,[12]; at 0.5 µM,3.77% (inactive)
same,inhibition,"[12]; measured here: combo with BGB IC20, at 0.5 µM",3.42%
same,inhibition,"[12]; measured here: combo with cisplatin IC20, at 0.5 µM",8.86%
same,inhibition,[13]; at 0.5 µM,-7.12% (inactive)
same,inhibition,"[13]; cisplatin combination, at 0.5 µM",-9.24%
same,inhibition,"[13]; cisplatin combination, at 5 µM",-35.5%
same,inhibition,"[13]; measured here: BGB IC40 combination 0.05 uM, at 0.05 µM",-29.6%
same,inhibition,"[13]; single agent, at 5 µM",14.3%
same,inhibition,[14]; at 0.5 µM,-13.8% (inactive)
same,inhibition,"[14]; cisplatin combo, at 5 µM",35.4%
same,inhibition,"[14]; measured here: BGB IC40 combination, at 0.05 µM",-24.6%
same,inhibition,[14]; [19],-43.9%
same,inhibition,"[14]; single agent, at 5 µM",21.9%
same,inhibition,[15]; at 0.5 µM,19.6% (inactive)
same,inhibition,[15]; [17],-5.57%
same,inhibition,[15]; [18],31.1%
same,inhibition,"[15]; single agent, at 0.05 µM",-21.9%
same,inhibition,"[15]; single agent, at 5 µM",32.9%
